Test results: PubChem BioAssay AID1739 (National Center for Advancing Translational Sciences (NCATS), 2009)
Results filed as inconclusive are left out. Activity calls are given as the source filed them. The call rests on the fitted dose curve; in most records, active means well fitted inhibition curve with a large enough effect; inconclusive means small, poorly fitted or top-dose-only effect; inactive means flat fitted curve, though single readings scatter.

experiment: Counterscreen Assay for Enhancers of SMN2 Splice Variant Expression: Modulation of SMN1 Expression; conditions: HEK293 SMN1-luciferase reporter, luminescence, 30-36 h; series mostly up to 22.8 µM; activity change, negative = inhibition: at the top concentration
Excerpt: NIH Chemical Genomics Center [NCGC] NIH Molecular Libraries Probe Production centers Network [MLPCN] MLPCN Grant: R03 MH084179-01 Assay Submitter (PI): Elliot Androphy NCGC Assay Overview: Spinal muscular atrophy (SMA) is caused by insufficient levels of the survival motor neuron protein SMN. The SMN locus on chromosome 5q13 contains two inverted copies of SMN called SMN1 and SMN2 which are 99% identical at the amino acid level. SMN1 is a fully functional protein and SMN2 skips exon 7 90% of the time. Skipping of exon 7 produces non-functional protein product. 10% of the SMN2 protein includes exon 7 and is fully functional. In the SMA disease state, mutations in the SMN1 locus are the cause of the disease state. Because only 10% of SMN2 is of the fully functional form, it is not sufficient to overcome the deficiency produced by the loss of the SMN1 product. A therapy that either increase the amount of SMN2 product made or to increase the inclusion of exon 7 has been proposed for the treatment of SMA. We have designed an assay to identify small molecules that can increase the amount of functional SMN2 product by appending a luciferase reporter gene after the native SMN2 gene, such that inclusion of exon 7 in the expressed product places the luciferase sequence in frame, thus generating functional luciferase enzyme. As a counterscreen for nonspecific modulators of expression, we have run compounds through a similar assay that measures expression of an SMN1-luciferase chimera.
NCGC Assay Protocol Summary: This screen utilizes a luciferase reporter gene assay, combining the promoter with the major portion of the native SMN1 cDNA (exons 1 -7, intron 8 , exon 8 fused to luciferase) stably expressed in HEK293 cells. Compounds that increase luciferase signal presumably enhance expression of the functional SMN1 splice variant. Passaging media contained DMEM w/ glutamax (+phenol red) 10% FCS, 1x pen/strep, 200 ug/ml hygro, 1x sodium pyruvate. Assay media contained DMEM w/ glutamax (-phenol red) 10% FCS, 1x pen strep, 1x pyruvate Sequence, Parameter, Value, Description (1) Cells, 5 uL, 2000 cells/well, 1536 TC treated White solid bottom plate (2) Time, 10-12 hours, 37C 5% CO2 (3) Compound, 23 nl, MLSMR Library (4) Control Compound, 23 nL, Sodium butyrate st 4.5mM (final) conc (5) Time, 30-36 hours, 37C 5% CO2 (6) Reagent, 3 ul, One Glo (TM) from Promega (7) Time, 5-15 minutes, Room temp (8) Detector, Viewlux: luminescent read, 60 second integration, high speed 2x binning Keywords: Spinal muscular atrophy, SMA, SMN2, high throughput screening, MLSMR, MLPCN, NIH Roadmap, qHTS and NCGC

SMILES | activity change, negative = inhibition | Potency
O=C(NCc1cccs1)C(=O)NCC1OCCCN1S(=O)(=O)c1ccccc1 (stereo not given) | 8.45% [at 46.1 µM] (inactive) | 
CCCSc1nnc(Sc2nnnn2-c2ccccc2)s1 |  | 7.08 µM (active)
COc1nc(-c2ccc(Cl)cc2)nnc1C | -25.9% (inactive) | 
Cc1ccc(-c2nnc(-c3ccccc3)c(N3CCOCC3)n2)cc1 | 5.25% (inactive) | 
Cn1cnc2c(NCc3ccco3)ncnc21 | -18.5% [at 46.1 µM] (inactive) | 
CC(C)Nc1nc(-c2ccccc2)nnc1-c1ccccc1 | -4.5% (inactive) | 
COc1ccc(-c2csc(N3CCC(C(N)=O)(N4CCCCC4)CC3)n2)cc1 | -14.5% (inactive) | 
CCCc1sc(N2CCCC(C(N)=O)C2)nc1-c1ccccc1 (stereo not given) | -5.38% (inactive) | 
COc1ccc(CNC(=O)c2ccc(C(C)C)cc2)cc1 | -15.6% [at 46.1 µM] (inactive) | 
CCC1=Nc2ccccc2-c2nnc(SC)nc2O1 | 8.48% (inactive) | 
Clc1nc(NCC2CCCO2)c2[nH]cnc2n1 (stereo not given) | -8.45% [at 46.1 µM] (inactive) | 
Clc1ccc(-c2nnc(-c3ccccc3)nc2-c2c[nH]c3ccccc23)cc1 | -2.01% (inactive) | 
COc1nc(-c2ccccc2)nnc1-c1ccccc1 | -17.3% [at 46.1 µM] (inactive) | 
COC(=O)C1=C(C)NC(=O)/C1=C\c1cc(C)n(-c2ccccc2F)c1C | -7.23% [at 46.1 µM] (inactive) | 
NC(=O)N1c2ccccc2C=Cc2ccccc21 | -14% [at 46.1 µM] (inactive) | 
COc1ccc(-c2csc(N3CCC(c4ccccc4)CC3)n2)cc1 | -4.14% (inactive) | 
Clc1ccc(-c2nnc(-c3ccccc3)c(N3CCSCC3)n2)cc1 | -5.45% (inactive) | 
FC(F)C(F)(F)C1=CC(c2cccs2)=NCCN1 | -7.36% [at 46.1 µM] (inactive) | 
FC(F)(F)c1cccc(Oc2nc(-c3ccccc3)nnc2C(F)(F)F)c1 | -15.9% (inactive) | 
NC(=O)C1(N2CCCCC2)CCN(c2nc(-c3ccccc3)cs2)CC1 | -20.9% (inactive) | 

SMILES | activity change, negative = inhibition | Potency
COc1cccc(NC(=O)CSc2nc3ccccc3nc2N2CCOCC2)c1 |  | 5.01 µM (active)
O=C(O)c1cccc(COc2ccc(CO)cc2Cl)c1 |  | 3.16 µM (active)
Clc1nc(NCc2ccco2)c2[nH]cnc2n1 | -19.7% [at 46.1 µM] (inactive) | 
CN1CCN(c2nc(-c3ccc(Br)cc3)nnc2-c2ccccc2)CC1 | 7.73% (inactive) | 
CCCCOC(C)n1cc(F)c(=O)[nH]c1=O (stereo not given) | 10.5% (inactive) | 
FC(F)(F)c1nnc(-c2ccccc2)nc1Oc1ccccc1 | -5.97% (inactive) | 
Cc1ccc(C(=O)Cn2c3c(sc2=N)CCCC3)cc1 |  | 7.94 µM (active)
Fc1ccc(Oc2nc(-c3ccccc3)nnc2C(F)(F)F)cc1 | 7.18% (inactive) | 
O=S(=O)(NC1CCCc2ccccc21)c1cnc[nH]1 (stereo not given) | -8.82% [at 46.1 µM] (inactive) | 
O=C(Nc1ccc([N+](=O)[O-])cc1Cl)c1cc(Cl)ccc1O |  | 0.708 µM (active)
O=C1CCC(C(=O)Nc2cccc3ccccc23)N1 (stereo not given) | -6.36% [at 46.1 µM] (inactive) | 
O=C(Cc1c(F)cccc1Cl)N1CCN(C(=O)c2ccco2)CC1 | -8.45% [at 46.1 µM] (inactive) | 
O=[N+]([O-])c1ccc(-c2nnc(-c3ccccc3)c(N3CCOCC3)n2)cc1 | 3.38% (inactive) | 
c1coc(CNc2ncnc3nc[nH]c23)c1 | -14.9% [at 46.1 µM] (inactive) | 
CN(C)CCCN(C(=O)c1cccs1)c1nc(-c2ccccc2)cs1 | -16% (inactive) | 
CC(C)(C)n1nnnc1C(c1ccc2ncccc2c1)N1CCSCC1 (stereo not given) | 26.6% [at 46.1 µM] (inactive) | 
CN(Cc1ccccc1)Cc1c(F)cccc1F | -5.6% [at 46.1 µM] (inactive) | 
Clc1ccc(-c2nnc(-c3ccc(Br)cc3)c(N3CCSCC3)n2)cc1 | -12% (inactive) | 
OCCCNc1nc(-c2ccc(Cl)cc2)nnc1-c1ccc(Br)cc1 | 1.41% (inactive) | 
O=C(NCCc1cn2ccsc2n1)c1cccs1 | -7.46% [at 46.1 µM] (inactive) | 
